Screens (PubChem)
In the library only some 2.4% were active in any assay of this set; here they are far more common.
aSyn rescue – alpha-synuclein toxicity inhibition in yeast; Yeast expressing alpha-synuclein, growth rescue, BacTiter-Glo, 24 h; Potency, µM (top dose mostly 46.1 µM), inactives show top-dose growth rescue (activation), usual class: activators; 0.14% of 370,000 active; AID 652106; further: % of control where 0% means no effect; nearly all actives have a fitted effect of over 65% in size
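Rescue of yeast growth: cells expressing toxic alpha-synuclein, induced in galactose at OD600 0.02, incubated with compound 24 h at 30 C. ATP luminescence quantified growth; inhibitors of toxicity appear as activators.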
Mito fusion yeast – blocks mitochondrial division or promotes mitochondrial fusion | Potency, µM (doses to about 46.1 µM), for inactives: at the highest dose growth rescue (activation), actives largely listed as activators | AID 485298 | S. cerevisiae fusion-defective mutant growth rescue, CellTiterGlo 48 h | 0.23% of 320,000 active; further: % of control where 0% means no effect; nearly all actives have a fitted effect of over 45% in size
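Read-out: ATP-based luminescence (CellTiterGlo, 10 min ambient) reporting growth of fusion-defective ts yeast after 48 hours at 37C on glycerol/ethanol YPEG medium in the presence of compound.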
A-T KAP1 phos – candidate therapy for ataxia-telangiectasia; F2112 A-T fibroblasts, KAP-1 phosphorylation AlphaLISA; neocarzinostatin DNA damage 30 min before lysis; Potency, µM (titrated, usually from 57.5 µM), inactives show at the top dose activation, most hits filed as activators; 0.19% of 320,000 active; further: % of control where 0% means no effect; nearly all actives have a fitted effect of over 45% in size
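ATM-like activity read as KAP-1 phosphorylation via AlphaLISA donor/acceptor antibody pairs after lysis and 6 hr at 25C. Cells were ATM-null patient fibroblasts (F2112, hTERT), dosed 60 min, then exposed to the DSB inducer NCS for 30 min.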
FUS suppressor – suppressors of FUS proteinopathy in yeast; S. cerevisiae FUS-expressing, growth rescue, OD600, 24 h; Potency, µM (series often up to 76.6 µM), most hits filed as activators; 0.24% of 390,000 active; AID 1347120;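 further: plate controls were DMSO vehicle for no effect and reference control for full effect; nearly all actives have a fitted effect of over 55% in size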
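FUS-expressing yeast, raffinose-pregrown, induced in 2% galactose minimal medium at OD 0.005; compounds in a dilution series, 24hr at 30C. Growth restoration read as absorbance at 600 nm. CP55940 positive control, DMSO negative.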
TDP43 rescue – inhibitors of TDP-43 toxicity in yeast; TDP-43 expressing yeast growth rescue, BacTiter-Glo, 24 h; Potency, µM (series often up to 46.1 µM), inactives show at the top dose growth rescue (activation), actives largely listed as activators; 1.8% of 410,000 active; AID 652104; further: % of control where 0% means no effect; nearly all actives have a fitted effect of over 50% in size
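Luminescence from BacTiter-Glo reports growth of TDP-43-expressing yeast after 24 hr at 30 deg C with compound. Cells were raffinose-pregrown to mid-log, then seeded in galactose medium at OD600=0.02.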
Abeta yeast res – restores growth of yeast expressing A-beta42 peptide | yeast expressing A-beta42, growth rescue, OD600, 48 h; response scale: 0% DMSO, 100% iron-clioquinol control | Potency, µM (top dose mostly 46.1 µM), most hits filed as activators | 0.063% of 410,000 active; further: nearly all actives have a fitted effect of over 55% in size
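Yeast growth medium received pinned compounds, then yeast cells expressing toxic A-beta were added; plates incubated at 30 C for 48 hr. Growth read as absorbance at 600 nm, normalized to DMSO and equimolar FeCl3 plus clioquinol controls.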
* = called active by the depositor; i = inactive; ? = inconclusive; / = no result given; [ ] = dose if it differs, or a comment. The call rests on the fitted dose curve; in most records, active means well fitted curve in the direction sought with a large enough effect; inconclusive means small, poorly fitted or top-dose-only effect, or another doubt; inactive means no such curve, though single readings can be large; an effect the other way counts as inactive or inconclusive. Potency means the concentration at half of the fitted maximal effect.

SMILES | aSyn rescue | Mito fusion yeast | A-T KAP1 phos | FUS suppressor | TDP43 rescue | Abeta yeast res
CCOC(=O)N1CCC(NC(=O)c2ccc3c(c2)sc2nc(-c4ccccc4)cn23)CC1 | 0% | 7% | 20µM* | i | 20% | i
O=C(c1ccoc1)N1CCN(c2cc(-c3ccccc3)nc3cc(-c4ccccc4)nn23)CC1 | -1% | / | / | i | 18µM* | i
Cc1c(Cl)cccc1-n1ncc(C(=O)Nc2ccc(Br)cc2F)c1C1CCNCC1 | / | / | / | i | 7% | i
CCOc1ccccc1NC(=O)CSc1ncc(S(=O)(=O)c2ccc(C)c(C)c2)c(N)n1 | / | / | / | 32µM* | 17% | i
Cc1ccc(S(=O)(=O)N(C)C[C@@H]2OCCCC[C@@H](C)Oc3ccc(NS(=O)(=O)c4c(C)noc4C)cc3C(=O)N([C@H](C)CO)C[C@@H]2C)cc1 | 3% | / | / | 16µM* | 11% | i
Cc1nn(-c2ccccc2)c(OC(=O)c2cccs2)c1S(=O)(=O)c1ccc([N+](=O)[O-])cc1 | -2% | -3% | -2% | 40µM* | -31% | i
COc1cc(C(=O)NCC2CCCO2)cc(Br)c1OCc1ccccc1 (stereo not drawn) | 3% | ? | -3% | i | 14µM* | i
CCc1ccc(NS(=O)(=O)c2ccc3[nH]cc(C(=O)NC4CCCC4)c(=O)c3c2)cc1 | / | / | / | 28µM* | 11% | i
O=C(Nc1c2c(nn1-c1ccc(Cl)cc1)CS(=O)(=O)C2)c1cccc(F)c1 | -4% | / | / | i | 7% | i
CCn1c(=O)n(-c2ccc(F)cc2)c(=O)c2sc3ccccc3c21 | / | / | / | i | 2% | i
Cn1c(SCc2ccc(Br)cc2)nnc1-c1cccs1 | 9% | 6% | -1% | i | 14µM* | i
COCCNC(=O)[C@@H]1CSC2c3ccc(OC)c(OC)c3C(=O)N21 (stereo partly drawn) | -4% | ? | 3% | i | 2.8µM* | i
COc1ccc(C(=O)NCCc2csc(-c3ccc(Cl)cc3)n2)cc1 | / | / | / | i | ? | i
O=S(=O)(NCCc1csc2nc(-c3ccc(F)cc3)nn12)c1ccc2c(c1)OCCO2 | / | / | / | i | 8% | i
CCOc1ccc(NC(=O)CC2C(=O)N(c3cccc(C)c3)C(=O)N2CCC2=CCCCC2)cc1 (stereo not drawn) | / | / | / | 35µM* | -24% | i
Cc1ccc(CSC2=Nc3ccccc3C3=NC(CCC(=O)NC4CCCCC4)C(=O)N23)cc1 (stereo not drawn) | / | / | / | i | 8% | i
CCOC(=O)Nc1cccc(Nc2ccccc2)c1 | -15% | 12% | -3% | i | 14µM* | i
COc1ccc(CNc2n[nH]c(-c3ccco3)n2)cc1OC | / | / | / | i | 25% | i
COc1ccc(-c2cc(C(=O)N(C)Cc3ccc(F)cc3)c3ccccc3n2)cc1OC | -5% | / | / | i | 22µM* | i
S=C1SCN(Cc2cccs2)CN1Cc1cccs1 | 15% | / | / | i | 11µM* | i
CCOC(=O)Cc1nc(N2CCCN(C(C)=O)CC2)c2c(C)c(C(=O)OCC)sc2n1 | / | / | / | i | / | /
COc1ccc(NC(=O)c2cc(-c3cc(F)ccc3OC(C)C)n[nH]2)cc1OC | 2% | / | / | i | 35µM* | i
CCC1(C(=O)c2ccc(Cl)cc2)C2c3ccccc3OC(=O)C21C(=O)Nc1ccccc1 (stereo not drawn) | 14µM* | -2% | 2% | / | 2% | i
c1ccc2c(c1)OCCc1c-2[nH]c2ccccc12 | -3% | -13% | -5% | i | 13µM* | i
CCOC1(c2ccccc2)OC(=O)c2ccccc21 (stereo not drawn) | -13% | 1% | -13% | i | 4% | i
SMILES | aSyn rescue | Mito fusion yeast | A-T KAP1 phos | FUS suppressor | TDP43 rescue | Abeta yeast res
Cc1cccc(C)c1NC(=O)C(c1ccncc1)n1c(=O)c(-c2cc3ccccc3[nH]2)nc2ccccc21 (stereo not drawn) | 5% | / | / | ? | 14µM* | i
Cc1ccc(N2C(=O)CSC23C(=O)N(CC(=O)NC2CCCCC2)c2ccccc23)cc1 (stereo not drawn) | -4% | / | / | i | 7% | i
Cc1cccc(-n2c(SCc3cc(=O)n4ccsc4n3)nc3ccccc32)c1 | 11% | ? | / | i | 22µM* | i
Cc1cc(C(=O)CN2C(=O)c3ccccc3S2(=O)=O)c(C)n1-c1ccccc1 | 21% | 17% | 0% | ? | ? | i
CCc1cccc(NC(=O)Cn2c(=O)c(C(F)(F)F)nc3ccccc32)c1 | / | / | / | i | 16% | i
CC(C)CN1CN2Cc3ccccc3C2CS1(=O)=O (stereo not drawn) | / | / | / | i | / | /
COc1ccc(-n2nnc(C(=O)Nc3ccccc3F)c2N)cc1 | -9% | / | / | i | 2% | i
COC(=O)c1sccc1S(=O)(=O)N(CC(=O)Nc1ccccc1C)c1ccc(Cl)cc1 | / | / | / | 32µM* | -10% | i
c1ccc2c(c1)OCC(CNc1ncnc3sccc13)O2 (stereo not drawn) | 12% | 8% | 8% | i | 20µM* | i
COc1ccc(S[C@]2(C(=O)NC(C)C)CC(=O)N[C@@H]2c2ccc(OC)cc2)cc1 | / | / | / | i | / | /
O=C(CSc1ccccc1)Nc1ccc(N2CCN(c3ccccc3)CC2)c(F)c1 | 0% | 0% | -7% | i | 11% | i
O=C(CCC(=O)N1CCN(C2c3ccccc3-c3ccccc32)CC1)Nc1nnc(C(F)(F)F)s1 | / | / | / | i | / | /
COc1ccc(NC(=O)c2cc(-c3cc(Cl)ccc3C)n[nH]2)cc1OC | 10% | / | / | i | 20µM* | i
CCOc1ccc(C2C(C(=O)Nc3ccccc3)=C(C)Nc3nc(-c4ccccc4)nn32)cc1OC (stereo not drawn) | / | / | / | ? | -14% | i
O=C(CC1C(=O)OCCN1Cc1ccccc1)Nc1cccc(Cl)c1 (stereo not drawn) | / | / | / | i | 18µM* | i
Cc1cccc(CSCc2ccc(C(=O)NCCc3ccccc3)o2)c1 | 21% | / | / | i | 35µM* | i
COc1cccc(C(NC(C)=O)c2ccc3cccnc3c2O)c1 (stereo not drawn) | ? | 8% | 4% | ? | 4% | ?
Oc1c(C(c2ccccn2)N2CCC(Cc3ccccc3)CC2)cc(Cl)c2cccnc12 (stereo not drawn) | -4% | 12% | -5% | 25µM* | 19%[9.22 µM] | i
Cc1ccnc2nc(C(=O)OCCOc3cccc(Br)c3)nn12 | -13% | -9% | 0% | i | 16µM* | ?
COc1cccc(C2C(C(=O)Nc3ccccc3OC)=C(C)Nc3nc4ccccc4n32)c1 (stereo not drawn) | / | / | / | i | 14% | i
CCOC(=O)c1c(C)[nH]c(O)c1C=Nc1ccc(C(F)(F)F)cc1 | -6% | 2% | 2% | i | 3.2µM* | i
